Laboratory results published in PubChem BioAssay (EPA / NIEHS).
Where “and” joins values, the source holds several entries; their conditions need not be identical. Equal entries are not always repeated. Records with an inconclusive call do not appear. Some compounds were tested as several samples or in several runs, with calls that do not always agree. Calls of active or inactive are those of the source. How the source made its calls: active means hit-call score of the fitted dose curve at least 0.9, where 1 is the maximum; inconclusive means response in the unintended direction; inactive means score below 0.9.

Tests used:
[1] = ATG_XTT_Cytotoxicity: Cytotoxicity Assessment in the Attagene TRANS-FACTORIAL HepG2 Assay (AID 2283584);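 on AC50: cells exposed to compound for 24 h before reading; active means loss of viability signal versus DMSO baseline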
In short: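 Viability endpoint from XTT after 24 h chemical exposure of reporter-transfected human HepG2 liver cells; signal loss fitted relative to DMSO negative control.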

[2] = TOX21_p53_BLA_p2_viability: Viability Assessment in the Tox21 HCT-116 p53 Agonism Beta-lactamase Assay, Phase 2 (AID 2283591);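 further: compound exposure lasted 16 h at 37 °C; actives lower the ATP signal meaning cytotoxicity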
In short: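 Cytotoxicity readout: CellTiter-Glo ATP luminescence, 30 min at room temperature, after the beta-lactamase read. Cells were HCT116 exposed 16 h at 37C to compounds pin-transferred at 217-fold dilution from DMSO stocks.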

[3] = target: Cellular tumor antigen p53 (Homo sapiens) (UniProt P04637); assay: TOX21_p53_BLA_p2_ratio: Tox21 HCT-116 p53 Agonism Beta-lactamase Assay, Ratio, Phase 2 (AID 2283592)
Chain of Cellular tumor antigen p53 (Homo sapiens) (P04637 whole entry, looked up): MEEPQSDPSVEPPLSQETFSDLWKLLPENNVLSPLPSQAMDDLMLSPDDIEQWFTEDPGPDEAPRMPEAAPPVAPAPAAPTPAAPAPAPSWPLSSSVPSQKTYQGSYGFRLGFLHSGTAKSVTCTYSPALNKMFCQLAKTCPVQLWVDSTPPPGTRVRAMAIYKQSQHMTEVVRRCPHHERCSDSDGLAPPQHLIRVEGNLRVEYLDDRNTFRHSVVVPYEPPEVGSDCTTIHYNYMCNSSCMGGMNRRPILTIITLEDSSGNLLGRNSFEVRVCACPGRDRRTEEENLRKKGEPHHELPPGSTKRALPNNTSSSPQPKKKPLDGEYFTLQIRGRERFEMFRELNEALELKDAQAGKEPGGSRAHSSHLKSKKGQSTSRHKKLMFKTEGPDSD
In short: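 Gain-of-signal p53 agonism was scored from the beta-lactamase FRET ratio (460/530 nm, 405 nm excitation) in HCT116 cells treated 16 h at 37C, 5% CO2, with DMSO serving as negative control and baseline.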

[4] = target: Cellular tumor antigen p53 (Homo sapiens) (UniProt P04637); assay: TOX21_p53_BLA_p3_ratio: Tox21 HCT-116 p53 Agonism Beta-lactamase Assay, Ratio, Phase 3 (AID 2283596)
In short: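 HCT116 p53-bla cells (4000/well) given compound in DMSO (217-fold dilution) after 5 h, incubated 16 h at 37C. CCF4-AM substrate 2 h at room temperature; 460/530 nm emission ratio, gain fitted against DMSO.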

[5] = TOX21_p53_BLA_p3_viability: Viability Assessment in the Tox21 HCT-116 p53 Agonism Beta-lactamase Assay, Phase 3 (AID 2283593);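 further: cells exposed to compound for 16 h before reading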
In short: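 Cellular ATP was quantified by CellTiter-Glo luminescence, read after 30 min at room temperature. Beforehand, HCT116 cells (4000/well) received compound 5 h post-seeding, 217-fold diluted from DMSO, then incubated 16 h at 37C.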

[6] = target: Cellular tumor antigen p53 (Homo sapiens) (UniProt P04637); assay: TOX21_p53_BLA_p5_ratio: Tox21 HCT-116 p53 Agonism Beta-lactamase Assay, Ratio, Phase 5 (AID 2283599)
In short: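 Beta-lactamase reporter ratio (blue 460 nm over green 530 nm, 405 nm excitation) after 2 h CCF4-AM loading, in HCT-116 cells exposed 16 h at 37 C to compounds pinned at 217-fold dilution. Increases relative to DMSO baseline scored.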

[7] = TOX21_p53_BLA_p5_viability: Viability Assessment in the Tox21 HCT-116 p53 Agonism Beta-lactamase Assay, Phase 5 (AID 2283600)
In short: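 After the 460/530 nm beta-lactamase measurement, the wells received an ATP-detection luciferase reagent; signal was read 30 min later at RT. Compound treatment lasted 16 h on cells pre-incubated 5 h post-seeding.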

[8] = target: Cellular tumor antigen p53 (Homo sapiens) (UniProt P04637); assay: TOX21_p53_BLA_p4_ratio: Tox21 HCT-116 p53 Agonism Beta-lactamase Assay, Ratio, Phase 4 (AID 2283601)
In short: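 Signal is the blue/green (460nm/530nm) ratio of cleaved versus uncleaved CCF4-AM substrate, read after 2 h substrate loading. Cells were HCT116 carrying the p53-responsive beta-lactamase reporter, dosed 16 h at 37C, 5% CO2; CellTiter-Glo measured in parallel.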

[9] = TOX21_p53_BLA_p4_viability: Viability Assessment in the Tox21 HCT-116 p53 Agonism Beta-lactamase Assay, Phase 4 (AID 2283597);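 further: hits lower the luminescence signal meaning cytotoxicity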
In short: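 Following a 16 h exposure at 37C, the treated HCT116 wells were first read for the FRET ratio. They were then lysed with CellTiter-Glo, and ATP luminescence was recorded after 30 min at room temperature.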

Measured: AC50

c1ccc(Cc2ccccc2)cc1
inactive: [1] | [2] | [3] | [4]

CCC(C)(C)c1cc(O)c(C(C)(C)CC)cc1O
not listed: [9]
inactive: all other assays above

CCC(C)(C)C1CCC(OC)CC1 (configuration not stated)
not listed: [7] | [8]
inactive: all other assays above

CC(C)(C)c1cc(CCC(=O)OCCSCCOC(=O)CCc2cc(C(C)(C)C)c(O)c(C(C)(C)C)c2)cc(C(C)(C)C)c1O
inactive: [1]

CC(=O)Nc1cc(S(=O)(=O)O)cc2cc(S(=O)(=O)O)c(N=Nc3ccccc3)c(O)c12
not listed: [4] | [5]
inactive: all other assays above

CC(O)COCC(C)O (configuration not stated)
not listed: [8]
inactive: all other assays above

c1ccc(OCCOc2ccccc2)cc1
not listed: [8]
inactive: all other assays above

Cc1ccncc1
not listed: [8]
inactive: all other assays above

CN(C)CCC=C1c2ccccc2CCc2ccccc21
inactive: [3] | [5] | [4] | [9]
active: [1] 157 µM | [2] 74.2 µM | [9] 72.1 µM

NC(=O)c1cnccn1
not listed: [4] | [7] | [9]
inactive: all other assays above

C=CC(O)CCCCC (configuration not stated)
inactive: [1] | [2] | [3] | [5] | [9]

COc1ccc(OC)cc1
inactive: all assays above

O=C(O)c1cccc(Cl)n1
inactive: [1] | [2]

CC(=O)CC(=O)N(C)C
inactive: [1] | [2] | [3] | [9] | [6]

CCCCCCCCCC(=O)OCC
not listed: [9]
inactive: all other assays above

CCCCCCCCCCCCCCCCCC(=O)OCCCCCCCCCCCCCC(C)C
inactive: [1] | [2] | [3] | [9] | [6]

CCCC1CCOC(C)S1 (configuration not stated)
inactive: [1]

O=C(O)C1=NN(c2ccc(S(=O)(=O)O)cc2)C(=O)C1
not listed: [5] | [9]
inactive: all other assays above

CCOC(=O)C=Cc1ccccc1
not listed: [4] | [8] | [9]
inactive: all other assays above

CC(=O)OC/C=C(C)/C=C/C=C(C)/C=C/C1=C(C)CCCC1(C)C
not listed: [4]
inactive: all other assays above

NC(N)=S
not listed: [4] | [7] | [9]
inactive: all other assays above

CC(CCO)CC(C)(C)C (configuration not stated)
not listed: [4] | [5]
inactive: all other assays above

CCCCCCC(C)O (configuration not stated)
not listed: [7]
inactive: all other assays above

C[C@H](CCC(=O)O)[C@H]1CC[C@H]2[C@@H]3CC[C@@H]4C[C@H](O)CC[C@]4(C)[C@H]3CC[C@]12C
inactive: [1] | [3] | [4] | [9] | [6]
active: [2] 16.3 µM and 14.2 µM | [3] 21.8 µM | [5] 31.4 µM and 30 µM | [4] 31.1 µM | [9] 13.5 µM | [6] 18.2 µM

CC(C)(C)C1CCC(O)CC1 (configuration not stated)
not listed: [6]
inactive: all other assays above

C[N+](C)(C)CCO
inactive: [1]

CN1CCc2cccc3c2[C@H]1Cc1ccc(O)c(O)c1-3
inactive: [1] | [2] | [3] | [5] | [4] | [9] | [6] | [7] | [8]
active: [3] 56.6 µM | [9] 35.5 µM and 44.9 µM | [6] 86.8 µM | [8] 67.3 µM

CCCCCCCCOC(=O)c1ccc(O)cc1
inactive: [1]
active: [1] 100 µM

CC12CCC(C1)C(C)(C)C2O (configuration not stated)
not listed: [6] | [9]
inactive: all other assays above

NC(=O)c1cccnc1
not listed: [7]
inactive: all other assays above

NC(=O)NC(N)=O
not listed: [4] | [9]
inactive: all other assays above

CCCCCC(=O)O[C@]1(C(C)=O)CC[C@H]2[C@@H]3CCC4=CC(=O)CC[C@]4(C)[C@H]3CC[C@@]21C
not listed: [7]
inactive: all other assays above

CC(=O)CCC(=O)O
inactive: [1]

CCCCC(CC)COCCO (configuration not stated)
inactive: [1] | [2] | [3] | [4] | [6]

CC/C=C\C#N
inactive: [1] | [2] | [3] | [9] | [6]

C=C(C)C(=O)OCCOCCOC(=O)C(=C)C
inactive: [1]

CC(C)C(=O)OCC=Cc1ccccc1
not listed: [4] | [5] | [8]
inactive: all other assays above

CC(C)(C)c1ccc(S)cc1
inactive: [1] | [2]

CCOC(=O)COC(=O)c1ccccc1C(=O)OCC
inactive: [1] | [2] | [9] | [6] | [8]

CCOC(=O)C(=O)OCC
inactive: [1] | [3] | [5] | [4] | [6]

COc1ccccc1O
not listed: [2]
inactive: all other assays above

O=Cc1ccccc1O
not listed: [2] | [8]
inactive: all other assays above

Cc1cc(N)n(-c2ccccc2)n1
inactive: [1] | [2] | [5] | [8]

O=S1(=O)CC(Cl)(Cl)C(Cl)(Cl)C1
inactive: [3]
active: [1] 26 µM | [5] 24.9 µM | [4] 47.6 µM | [9] 9.34 µM | [6] 39.4 µM | [7] 6.87 µM | [8] 39 µM

CCCCCCCCCCCCN1CCOCC1
not listed: [2] | [8] | [9]
inactive: all other assays above

COC(=O)C(C)Oc1ccc(Oc2ncc(C(F)(F)F)cc2Cl)cc1 (configuration not stated)
inactive: [1] | [3] | [5] | [4] | [9]

CCCCCc1cccc(=O)o1
not listed: [3] | [7] | [8]
inactive: all other assays above

CCOc1ccc(NC(C)=O)cc1
not listed: [2]
inactive: all other assays above

OC[C@H]1O[C@@H](O[C@H]2[C@H](O)[C@@H](O)[C@H](O)O[C@@H]2CO)[C@H](O)[C@@H](O)[C@H]1O
inactive: [1] | [2] | [3] | [7]

CC(C)CCOC(=O)CC(C)C
inactive: [1] | [2] | [5] | [4] | [6]

C=C(C)CCCC(C)CCO (configuration not stated)
inactive: [1] | [2] | [5] | [9] | [6]

c1coc(CNc2ncnc3nc[nH]c23)c1
not listed: [3] | [4]
inactive: all other assays above

O=C(OCc1ccccc1)c1ccccc1O
not listed: [2] | [8]
inactive: all other assays above

CC1COC(=O)O1 (configuration not stated)
inactive: [1] | [3] | [5] | [4]

CN(C)C
not listed: [2] | [4] | [8]
inactive: all other assays above

C=CCCCCCCCCC(=O)OCC
not listed: [2] | [4] | [8]
inactive: all other assays above

C=CCOCC(O)CO (configuration not stated)
inactive: [1] | [2] | [5] | [6] | [8]

FC(F)(F)c1ccc(Cl)c(Cl)c1
inactive: [1] | [3] | [5] | [9] | [6]

CCCCCCCCCCCCOCCOS(=O)(=O)O
active: [1] 154 µM | [9] 60.4 µM
inactive: [2] | [5] | [6]
